# Assay results reported in the supplement of paper PMC8728848.
# This excerpt belongs to a sample that is enriched for the strongest signals.
# B1: EUL D1A first (Oryza sativa) (protein)
# chain: MFGFGHHHNQAPAAPSDPNQIFKIFCRANENYCLTVRDSAVVLAPVNPKDEHQHWFKDMRFSTKVKDGEGMPAFALVNKATGLAVKHSLGQSHPVKLVPFNPEYEDASVLWTESKDVGKGFRCIRMVNNTRLNLDAFHGDKDHGGVRDGTTVVLWEWCKGDNQSWKILPWGPEAHSSSPGAATILEQKLISEEDLNSAVDHHHHHH
# Key:
# Test in all cases: glycan array binding signal (z-score within array); higher = stronger binding
# Details in all cases: glycan notation: IUPAC condensed, linker removed
# [1] = target: Fuc(a1-2)Gal(b1-3)GalNAc
# In short: (§1)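 The Consortium for Functional Glycomics database supplied 3228 glycan arrays, of which those lacking an available protein sequence were dropped. The binding signal, a within-array Z-score, was averaged across arrays of the same protein sequence and across linkers. Negative scores can be read as non-binding.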
# [2] = target: Fuc(a1-2)Gal(b1-3)GalNAc(b1-3)Gal(a1-4)Gal(b1-4)Glc
# In short: as §1
# [3] = target: Fuc(a1-2)Gal(b1-3)GlcNAc6S
# In short: as §1
# [4] = target: Fuc(a1-2)Gal(b1-4)GlcNAc
# In short: as §1
# [5] = target: Fuc(a1-2)Gal(b1-4)GlcNAc(b1-3)[Fuc(a1-3)[Gal(b1-4)]GlcNAc(b1-6)]Gal(b1-4)Glc
# In short: as §1
# [6] = target: Fuc(a1-2)Gal(b1-4)[Fuc(a1-3)]GlcNAc(b1-3)Gal(b1-4)[Fuc(a1-3)]GlcNAc(b1-3)Gal(b1-4)[Fuc(a1-3)]GlcNAc
# In short: as §1
# [7] = target: Fuc(a1-2)[Gal(a1-3)]Gal(b1-3)GlcNAc
# In short: as §1
# [8] = target: Fuc(a1-2)[Gal(a1-3)]Gal(b1-3)GlcNAc(b1-6)GalNAc
# In short: as §1
# [9] = target: Fuc(a1-2)[GalNAc(a1-3)]Gal(b1-4)GlcNAc(b1-2)Man(a1-3)[Fuc(a1-2)[GalNAc(a1-3)]Gal(b1-4)GlcNAc(b1-2)Man(a1-6)]Man(b1-4)GlcNAc(b1-4)[Fuc(a1-6)]GlcNAc
# In short: as §1
# [10] = target: Fuc(a1-2)[GalNAc(a1-3)]Gal(b1-4)GlcNAc(b1-3)Gal(b1-4)GlcNAc
# In short: as §1
# [11] = target: Fuc(a1-3)[Gal(b1-4)]GlcNAc(b1-2)Man
# In short: as §1
# [12] = target: Gal(a1-2)Gal
# In short: as §1
# [13] = target: Gal(a1-3)Gal(b1-3)GlcNAc(b1-2)Man(a1-3)[Gal(a1-3)Gal(b1-3)GlcNAc(b1-2)Man(a1-6)]Man(b1-4)GlcNAc(b1-4)GlcNAc
# In short: as §1
# [14] = target: Gal(a1-3)Gal(b1-4)[Fuc(a1-3)]GlcNAc
# In short: as §1
# [15] = target: Gal(a1-4)Gal(b1-3)GlcNAc(b1-2)Man(a1-3)[Gal(a1-4)Gal(b1-3)GlcNAc(b1-2)Man(a1-6)]Man(b1-4)GlcNAc(b1-4)GlcNAc
# In short: as §1
# [16] = target: Gal(a1-4)Gal(b1-4)Glc
# In short: as §1
# [17] = target: Gal(b1-3)GalNAc
# In short: as §1
# [18] = target: Gal(b1-3)GalNAc(a1-3)[Fuc(a1-2)]Gal(b1-4)Glc
# In short: as §1
# [19] = target: Gal(b1-3)GalNAc(b1-3)Gal(a1-4)Gal(b1-4)Glc
# In short: as §1
# [20] = target: Gal(b1-3)[GlcNAc(b1-6)]GalNAc
# In short: as §1
# [21] = target: Gal(b1-3)[Neu5Ac(b2-6)]GalNAc
# In short: as §1
# [22] = target: Gal(b1-4)GlcNAc(a1-6)Gal(b1-4)GlcNAc
# In short: as §1
# [23] = target: Gal(b1-4)GlcNAc(b1-2)Man(a1-3)[Gal(b1-4)GlcNAc(b1-2)Man(a1-6)]Man(b1-4)GlcNAc(b1-4)GlcNAc
# In short: as §1
# [24] = target: Gal(b1-4)GlcNAc(b1-2)Man(a1-3)[Gal(b1-4)GlcNAc(b1-2)Man(a1-6)][GlcNAc(b1-4)]Man(b1-4)GlcNAc(b1-4)[Fuc(a1-6)]GlcNAc
# In short: as §1
# [25] = target: Gal(b1-4)GlcNAc(b1-2)Man(a1-6)Man(b1-4)GlcNAc(b1-4)GlcNAc
# In short: as §1
# [26] = target: Gal(b1-4)GlcNAc(b1-2)[Gal(b1-4)GlcNAc(b1-4)]Man(a1-3)[GlcNAc(b1-4)][Gal(b1-4)GlcNAc(b1-2)Man(a1-6)]Man(b1-4)GlcNAc(b1-4)GlcNAc
# In short: as §1
# [27] = target: Gal(b1-4)GlcNAc(b1-2)[Gal(b1-4)GlcNAc(b1-6)]Man(a1-6)[Gal(b1-4)GlcNAc(b1-2)Man(a1-3)]Man(b1-4)GlcNAc(b1-4)GlcNAc
# In short: as §1
# [28] = target: Gal(b1-4)GlcNAc(b1-3)Gal(b1-4)GlcNAc(b1-3)Gal(b1-4)GlcNAc(b1-2)[Gal(b1-4)GlcNAc(b1-3)Gal(b1-4)GlcNAc(b1-3)Gal(b1-4)GlcNAc(b1-6)]Man(a1-6)[Gal(b1-4)GlcNAc(b1-3)Gal(b1-4)GlcNAc(b1-3)Gal(b1-4)GlcNAc(b1-2)Man(a1-3)]Man(b1-4)GlcNAc(b1-4)[Fuc(a1-6)]GlcNAc
# In short: as §1
# [29] = target: Gal(b1-4)GlcNAc(b1-3)Gal(b1-4)[Fuc(a1-3)]GlcNAc(b1-3)Gal(b1-4)[Fuc(a1-3)]GlcNAc
# In short: as §1
# [30] = target: Gal(b1-4)GlcNAc(b1-6)[Gal(b1-4)GlcNAc(b1-3)]GalNAc
# In short: as §1
# [31] = target: GalNAc(a1-3)GalNAc(b1-3)Gal(a1-4)Gal(b1-4)Glc
# In short: as §1
# [32] = target: GalNAc(b1-3)Gal(a1-6)Gal(b1-4)Glc
# In short: as §1
# [33] = target: GalNAc(b1-4)GlcNAc6S
# In short: as §1
# [34] = target: GalNAc3S(b1-4)GlcNAc3S
# In short: as §1
# [35] = target: GalNAc4S6S(b1-4)GlcNAc
# In short: as §1
# [36] = target: GlcNAc(b1-2)Man(a1-3)[GlcNAc(b1-2)Man(a1-6)]Man(b1-4)GlcNAc(b1-4)[Fuc(a1-6)]GlcNAc
# In short: as §1
# [37] = target: GlcNAc(b1-3)Gal(b1-4)GlcNAc(b1-2)[GlcNAc(b1-3)Gal(b1-4)GlcNAc(b1-6)]Man(a1-6)[GlcNAc(b1-3)Gal(b1-4)GlcNAc(b1-2)Man(a1-3)]Man(b1-4)GlcNAc(b1-4)GlcNAc
# In short: as §1
# [38] = target: GlcNAc(b1-3)Gal(b1-4)GlcNAc(b1-3)Gal(b1-4)GlcNAc(b1-3)Gal(b1-4)GlcNAc(b1-3)Gal(b1-4)GlcNAc(b1-2)Man(a1-3)[GlcNAc(b1-3)Gal(b1-4)GlcNAc(b1-3)Gal(b1-4)GlcNAc(b1-3)Gal(b1-4)GlcNAc(b1-3)Gal(b1-4)GlcNAc(b1-2)Man(a1-6)]Man(b1-4)GlcNAc(b1-4)[Fuc(a1-6)]GlcNAc
# In short: as §1
# [39] = target: GlcNAc(b1-3)[GlcNAc(b1-6)]Gal(b1-4)GlcNAc
# In short: as §1
# [40] = target: GlcNAc(b1-4)GlcNAc(b1-4)GlcNAc(b1-4)GlcNAc(b1-4)GlcNAc(b1-4)GlcNAc
# In short: as §1
# [41] = target: Man(a1-2)Man(a1-3)Man
# In short: as §1
# [42] = target: Neu5Ac(a2-3)Gal(b1-3)GlcNAc(b1-3)Gal(b1-3)GlcNAc
# In short: as §1
# [43] = target: Neu5Ac(a2-3)Gal(b1-3)[GlcNAc(b1-6)]GalNAc
# In short: as §1
# [44] = target: Neu5Ac(a2-3)Gal(b1-4)GlcNAc(b1-3)Gal(b1-4)GlcNAc(b1-6)[Gal(b1-3)]GalNAc
# In short: as §1
# [45] = target: Neu5Ac(a2-3)Gal(b1-4)GlcNAc(b1-3)Gal(b1-4)[Fuc(a1-3)]GlcNAc
# In short: as §1
# [46] = target: Neu5Ac(a2-3)Gal(b1-4)GlcNAc(b1-6)[Gal(b1-3)]GalNAc
# In short: as §1
# [47] = target: Neu5Ac(a2-3)Gal(b1-4)[Fuc(a1-3)]GlcNAc(b1-3)GalNAc
# In short: as §1
# [48] = target: Neu5Ac(a2-3)[Neu5Ac(a2-6)]GalNAc
# In short: as §1
# [49] = target: Neu5Ac(a2-6)Gal(b1-4)GlcNAc(b1-2)Man(a1-6)[Man(a1-3)]Man(b1-4)GlcNAc(b1-4)GlcNAc
# In short: as §1
# [50] = target: Neu5Gc(a2-3)Gal(b1-4)Glc
# In short: as §1
# [51] = target: Neu5Gc(a2-3)Gal(b1-4)GlcNAc
# In short: as §1
binder,measurement,setting,value
B1,glycan array binding signal (z-score),[1],-0.658
same,glycan array binding signal (z-score),[2],2.66
same,glycan array binding signal (z-score),[3],3.74
same,glycan array binding signal (z-score),[4],-0.369
same,glycan array binding signal (z-score),[5],2.74
same,glycan array binding signal (z-score),[6],0.387
same,glycan array binding signal (z-score),[7],0.384
same,glycan array binding signal (z-score),[8],-0.959
same,glycan array binding signal (z-score),[9],0.095
same,glycan array binding signal (z-score),[10],-0.61
same,glycan array binding signal (z-score),[11],3.34
same,glycan array binding signal (z-score),[12],-0.848
same,glycan array binding signal (z-score),[13],3.31
same,glycan array binding signal (z-score),[14],-0.411
same,glycan array binding signal (z-score),[15],2.2
same,glycan array binding signal (z-score),[16],0.4
same,glycan array binding signal (z-score),[17],-0.735
same,glycan array binding signal (z-score),[18],-1.67
same,glycan array binding signal (z-score),[19],-0.207
same,glycan array binding signal (z-score),[20],-1.03
same,glycan array binding signal (z-score),[21],-1.15
same,glycan array binding signal (z-score),[22],1.94
same,glycan array binding signal (z-score),[23],3.09
same,glycan array binding signal (z-score),[24],-1.23
same,glycan array binding signal (z-score),[25],3.03
same,glycan array binding signal (z-score),[26],-1.53
same,glycan array binding signal (z-score),[27],-1.05
same,glycan array binding signal (z-score),[28],2.45
same,glycan array binding signal (z-score),[29],-0.16
same,glycan array binding signal (z-score),[30],-0.802
same,glycan array binding signal (z-score),[31],-0.059
same,glycan array binding signal (z-score),[32],-2.32
same,glycan array binding signal (z-score),[33],-0.411
same,glycan array binding signal (z-score),[34],-0.185
same,glycan array binding signal (z-score),[35],0.534
same,glycan array binding signal (z-score),[36],3.11
same,glycan array binding signal (z-score),[37],1.95
same,glycan array binding signal (z-score),[38],2.06
same,glycan array binding signal (z-score),[39],6.85
same,glycan array binding signal (z-score),[40],-0.541
same,glycan array binding signal (z-score),[41],0.615
same,glycan array binding signal (z-score),[42],0.506
same,glycan array binding signal (z-score),[43],0.405
same,glycan array binding signal (z-score),[44],0.24
same,glycan array binding signal (z-score),[45],-0.958
same,glycan array binding signal (z-score),[46],0.081
same,glycan array binding signal (z-score),[47],3.45
same,glycan array binding signal (z-score),[48],-0.451
same,glycan array binding signal (z-score),[49],-0.647
same,glycan array binding signal (z-score),[50],-0.152
same,glycan array binding signal (z-score),[51],0.3
